Measurements from PubChem BioAssay (NCATS).
Results filed as inconclusive are left out. Values without a mark were called inactive. Active and inactive are the calls of the source. Calls follow the shape of the dose curve; as a rule, active = well fitted inhibition curve with a large enough effect; inconclusive = small, poorly fitted or top-dose-only effect; inactive = flat fitted curve, though single readings scatter.

These compounds were tested on NIH3T3 (assay: Cytotoxic Profiling of Annotated Libraries Using Quantitative High-Throughput Screening (AID 1296008; also: nearly all actives have a fitted effect of over 60% in size)). Details: Five cell lines viability, CellTiter-Glo ATP luminescence, 48-72 h; max response: stronger effect = lower value.
Summary of the method: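 Cells exposed to compounds for 48 or 72 hr at 37 degrees Celsius. Viability read as ATP-coupled luminescence with CellTiter-Glo after 10 min at room temperature.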
% is scaled to controls: 0 for no effect and ±100 for the full control effect; potency is read from the fitted curve at half-maximal effect.

Structure (SMILES)	max response [%]	Potency
O=C1CCC=CC1(O)C(=O)OCc1ccccc1O[C@@H]1O[C@H](CO)[C@@H](O)[C@H](O)[C@H]1O (stereo partly specified)	-27.2	–
C=CC(C)(O)CC[C@H]1C(=C)CCC2[C@](C)(C(=O)O)CCC[C@@]21C (stereo partly specified)	2.59	–
CC1CCC2(OC1)OC1CC3C4CC=C5CC(O)CC(O[C@@H]6OC[C@@H](O)[C@H](O)[C@H]6O)C5(C)C4CCC3(C)C1(O)C2C (stereo partly specified)	-1.3	–
C=C1C[C@]23C[C@H]1[C@@H](O)C[C@H]2[C@@]12C=C[C@H](O)[C@@](C)(C(=O)O1)[C@H]2[C@@H]3C(=O)O	0.227	–
Cc1ccccc1CN1C2=NCCN2C(=O)C2=C1CCN(Cc1ccccc1)C2	-0.888	–
C[C@]12C=C[C@@]3(CCC4[C@](C)(CO)CCC[C@@]4(C)C3CC1)C2 (stereo partly specified)	-6.89	–
CC(C)C(CO)Nc1nc(Nc2ccc(C(=O)O)c(Cl)c2)c2ncn(C(C)C)c2n1 (stereo unspecified)	-3.63	–
O=C(Nc1ccc(-c2ccncc2)cc1)N[C@H](CO)c1ccccc1	-5.95	–
CCOc1cc(N2CCC(O)CC2)ccc1Nc1ncc2c(n1)N(C1CCCC1)CCC(=O)N2C	–	4.11 µM (active)
O=C(Nc1ccc(S(=O)(=O)C(F)(F)F)cc1)C1=CCN(c2ncccc2C(F)(F)F)CC1	–	16.4 µM (active)
COc1cc(C(=O)NC2CCN(C)CC2)ccc1Nc1ncc2c(n1)N(C1CCCC1)CC(F)(F)C(=O)N2C	–	2.06 µM (active)
CC(=O)N1CCN(Cc2ccc([C@H](C)Nc3nccc(N4C(=O)OC[C@@H]4C(C)C)n3)cc2)CC1	-9.86	–
C[C@@H]1O[C@@H](OC[C@H]2O[C@@H](OC(CCCCc3ccc(O)cc3)CCc3ccc(O)cc3)[C@H](O)[C@@H](O)[C@@H]2O)[C@H](O)[C@H](O)[C@H]1O (stereo partly specified)	-4.82	–
O=C(C(c1ccccc1)c1ccccc1)N1CCN(CC(O)COc2cccc3ncccc23)CC1 (stereo unspecified)	-26.9	–
C[C@H](NC(=O)CCc1nc2ccccc2c(=O)[nH]1)c1ccccc1	-5.46	–
CCOCc1nc2c(N)nc3ccccc3c2n1CC(C)(C)O	-2.04	–

Structure (SMILES)	max response [%]	Potency
Cc1c(C(=O)N2CCOc3ccc(-c4ccc(N)nc4)cc3C2)ccc(S(C)(=O)=O)c1F	–	11.6 µM (active)
CC(=O)OC[C@H]1O[C@H](O[C@]2(CO)O[C@H](CO)[C@@H](OC(=O)/C=C/c3ccccc3)[C@@H]2O)[C@H](O)[C@@H](O)[C@@H]1O	-0.33	–
CN(c1ccccc1CNc1nc(Nc2ccc3c(c2)CC(=O)N3)ncc1C(F)(F)F)S(C)(=O)=O	–	5.8 µM (active)
N#Cc1c(Oc2ccc(F)c(NC(=O)Cc3cccc(C(F)(F)F)c3)c2)ccc2nc(NC(=O)C3CC3)sc12	–	1.46 µM (active)
C=C1CCC2C(C)(C(=O)OC)CCCC2(C)C1CCC(C)CC(=O)O (stereo unspecified)	2.98	–
C[C@@H]1CCC/C=C/[C@H]2CC(=O)C[C@@H]2[C@@H](O)/C=C/C(=O)O1	-2.1	–
CCC1C(=O)N(C)c2cnc(Nc3ccc(C(=O)NC4CCC(N5CCN(CC6CC6)CC5)CC4)cc3OC)nc2N1C(C)C (stereo unspecified)	–	1.64 µM (active)
O=C(O)COCCN1CCN([C@H](c2ccccc2)c2ccc(Cl)cc2)CC1	0.14	–
Cc1nc([C@](C)(O)CO)sc1-c1cnc(N)c(O[C@H](C)c2cc(F)ccc2-n2nccn2)c1	–	2.06 µM (active)
C=C(C(=O)O)C1CC2=C(C)CCCC2(C)C[C@@H]1O (stereo partly specified)	4.2	–
C[C@H]1CC[C@@]2(OC1)O[C@H]1CC3C4CC[C@H]5C[C@@H](O)[C@H](O)C[C@]5(C)C4=CC(=O)[C@]3(C)[C@H]1[C@@H]2C (stereo partly specified)	-10.8	–
COC1CC(OC2CCC3(C)C(=CCC4C3C(OC(C)=O)C(OC(=O)/C=C/c3ccccc3)C3(C)C(C(C)O)CCC43O)C2)OC(C)C1OC1CC(OC)C(OC2OC(C)C(OC3OC(CO)C(O)C(O)C3O)C(OC)C2O)C(C)O1 (stereo unspecified)	0.895	–
CC[C@H](CO)Nc1nc(NCc2ccc(-c3ccccn3)cc2)c2ncn(C(C)C)c2n1	–	0.517 µM (active)
CCCCc1ccc(C(=O)Nc2cc(-c3ccc(Cl)cc3)nn2-c2ccc(Cl)cc2)cc1	-1.01	–
CC1(C)CC2C(C1)C(C)(O)C13CC1(COC3=O)C2O (stereo unspecified)	-6.54	–
